# Assay outcomes as filed in PubChem.
# Compounds with a hit are over-represented: about 4.4% of the library has one in this group of screens.
# Mot1-301 SUMO = blocks SUMOylation pathway, rescuing yeast Mot1-301 growth; S. cerevisiae Mot1-301 growth rescue, ATP luminescence, 38.5C; percent above DMSO median, 100 means doubled; growth rescue, % at 18.8 µM; 1% of 320,000 active;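 active = every valid replicate shows activation above 250% relative to neutral control wells; inactive = the rest, any valid replicate at or below 250%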;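 note: OY570 slx delta 5 strain wells were the positive control but not used for scaling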
# tim10-1 inh = growth inhibitors of tim10-1 mutant yeast. AID 463190. 2.2% of 330,000 active. S. cerevisiae tim10-1 ts strain growth, BacTiter-Glo, 24 h. inhibition, % at 20 µM;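 active = inhibition of at least 40%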;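 note: mutant grown at 25 °C; 0% = DMSO wells with yeast and 100% = wells holding no yeast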
# TIM10 inh = growth inhibitors of TIM10 yeast strain | S. cerevisiae TIM10 strain growth, BacTiter-Glo luminescence, 24 h | inhibition, % at 10 µM | 1.4% of 330,000 active | AID 463195;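 active = inhibition of 40% or more at the single tested concentration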;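 note: wild-type TIM10 isogenic control strain grown at permissive 25 °C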
# tim23-1 inh = tim23-1 yeast growth inhibition; inhibition, % at 20 µM; 1.3% of 330,000 active; S. cerevisiae tim23-1 growth, BacTiter-Glo luminescence, 24 h;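 active = growth inhibition of the mutant yeast at or above 50%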;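 note: temperature-sensitive mutant grown at 25 °C; plate controls were DMSO-treated mutant yeast for no effect and medium wells lacking yeast for full effect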
# PfHsp90 yeast 2 = inhibits growth of yeast expressing Plasmodium falciparum Hsp90; S. cerevisiae expressing PfHsp90, BacTiter-Glo ATP, 48 h; yeast lacking PDR1 and PDR3 efflux regulators; inhibition, % at 9.4 µM; 0.32% of 310,000 active; AID 504621;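 active = every replicate shows inhibition above about 80%, whatever the replicate mean, limit read from the data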;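 note: 0% = DMSO neutral controls and 100% = 20 µM radicicol positive controls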
# tim10-1 conf = tim10-1 yeast growth inhibition, confirmed | shares compounds with tim10-1 inh | S. cerevisiae tim10-1 ts strain growth, BacTiter-Glo, 24 h | inhibition, % at 20 µM | 56% of 7,400 active;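 active = inhibition of yeast growth at or above a set limit in either of two repeat tests at 20 µM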;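 note: tim10-1 mutant grown at permissive 25 °C to find synthetic lethal compounds; 0% = DMSO yeast wells and 100% = medium wells without yeast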
# * hit, by the source's call; . = not tested or not shown; + = active, no number.
SMILES,Mot1-301 SUMO,tim10-1 inh,TIM10 inh,tim23-1 inh,PfHsp90 yeast 2,tim10-1 conf
CCOC(=O)c1cnc2ccc(C)cc2c1Nc1ccc(N2CCOCC2)cc1,3.2,41.3*,15.4,-16.6,-15.0,25.6
C=CCOC(=O)C1=C(C)N=C2SCCC(=O)N2C1/C=C/c1ccccc1 (centres undefined),-5.9,42.2*,18.3,14.3,.,14.2
O=C(CSCC(=O)Nc1ccccc1)N/N=C/c1c(O)ccc2ccccc12,2.1,41.8*,37.6,-12.7,-14.1,15.5
CC1C(=O)N2CCCc3cc(NC(=O)c4ccccc4F)cc1c32 (centres undefined),3.7,-6.4,-5.0,-16.8,.,.
O=C(NNC(=S)Nc1ccc(Br)cc1)c1ccc(N2CCOCC2)c([N+](=O)[O-])c1,-12.8,44.2*,14.4,27.8,-25.0,18.5
O=C(NCCn1ccc2ccccc21)c1ccc(S(=O)(=O)N2CCCCC2)cc1,-4.2,41.0*,20.2,34.2,8.1,27.4
CCOC(=O)c1sc(=NC(=O)c2cccc(C)c2)n(C)c1C,.,5.4,36.5,2.7,-5.6,.
CC(CNC(=O)CCc1nnc(CCC2CCCCC2)o1)c1ccccc1 (centres undefined),6.3,40.0,22.9,21.0,-29.6,33.5*
CCCCn1c(N)c(N(CC(C)C)C(=O)c2oc3ccc(Br)cc3c2C)c(=O)[nH]c1=O,-9.1,8.2,16.1,19.8,-8.6,.
O=C(CNC(=S)N(Cc1ccccc1)Cc1ccccc1F)NCc1ccccc1,5.1,26.2,14.8,14.2,-44.8,.
Cc1ccc(N(CC(=O)N2CCN(c3ccc(F)cc3)CC2)S(=O)(=O)c2c(C)noc2C)cc1,-0.8,40.9*,14.2,32.3,-8.1,7.8
COC(=O)C(=Cc1ccccc1[N+](=O)[O-])C(=O)OC,371.0,43.5*,20.6,43.8,9.5,26.7
COc1ccc(/C=N/NC(=O)CCn2c3ccccc3c3ccccc32)cc1O,-0.9,45.4*,33.0,42.6,0.3,16.1
CCCOc1ccccc1NC(=O)/C=C/C(N)=O,293.2,61.7*,36.6,31.8,-11.5,55.5*
COc1ccc([C@H]2/C=C\CN(C(=O)[C@H](Cc3ccccc3)NC(=O)OCC3c4ccccc4-c4ccccc43)CC(=O)N2Cc2ccc(F)cc2)cc1,7.4,95.4*,4.0,14.3,.,18.9
CSc1cccc(CN2CCC(CCC(=O)NC3CC3)CC2)c1,334.4,6.9,3.7,8.9,-7.8,.
CCOc1ccc(/C=C/C(=O)OC(C)C(=O)NC2CCCCC2C)cc1OC (centres undefined),-2.4,15.7,15.0,24.6,-1.2,.
Cc1cc(C)c(S(=O)(=O)N(CC(=O)N2CCOCC2)C2CCCCC2)c(C)c1,11.8,29.0,34.8,34.9,-53.2,.
COc1ccc(-c2cc(=O)c3ccccc3[nH]2)cc1,-2.7,4.5,17.4,13.3,-18.5,.
Cn1nnnc1SCC(=O)N1CCc2ccccc2C1,2.1,12.4,10.3,-5.0,-21.6,.
O=C(NCc1ccc(F)cc1)C1(S(=O)(=O)c2ccc(Cl)cc2)CC1,-0.6,14.2,5.4,1.2,-6.5,.
CCCCCCc1cc2cc(C(N)=O)c(=N)oc2cc1O,-9.9,42.2*,15.2,13.1,.,17.6
O=C(CN1CCOCC1)N/N=C/c1c(O)ccc2ccccc12,2.5,46.4*,21.9,49.0,-12.8,5.5
O=S(=O)(/N=C(/Sc1ccccc1)c1ccccc1)c1ccccc1,194.4,51.5*,38.7,30.5,-5.1,43.0*
CCN(CCO)C(=O)c1ccc2nc(Cc3ccc(OC)cc3)oc2c1,5.2,.,.,.,-18.4,.
SMILES,Mot1-301 SUMO,tim10-1 inh,TIM10 inh,tim23-1 inh,PfHsp90 yeast 2,tim10-1 conf
Cc1cccc(-c2cc3nc(-c4ccccc4)cc(=O)n3[nH]2)c1,-18.7,11.0,-3.9,6.5,4.0,.
OC(Cc1cccnc1)c1ccccc1 (centres undefined),.,.,.,.,1.6,.
COc1ccc(C2CC(=O)C(C=NCCCO)=C(O)C2)cc1 (centres undefined),171.9,4.6,4.4,10.7,-12.0,.
Nc1nonc1-n1nnc(C(=O)N/N=C/c2ccccc2F)c1CN1CCc2ccccc21,0.1,46.0*,-5.2,33.4,3.8,16.4
O=C(/C=C\c1ccc(-c2ccccc2)o1)c1ccccc1,150.6,48.3*,31.4,45.5,6.1,48.2*
O=C(CNC(=O)C1CCCCC1)Nc1ccc(Cl)cc1,-14.3,-9.4,7.6,-21.5,-19.6,.
Cc1ccc(-c2nnc(Oc3cccc(C)c3)c3ccccc23)cc1,128.2,33.9,18.7,23.0,34.0,.
COc1ccccc1N1CCN(CC(=O)Nc2ccc(Cl)c(C(F)(F)F)c2)CC1,11.3,41.5*,27.5,40.0,-0.9,29.2*
CCc1ccc(/C=C2\Oc3cc(OC(=O)N4CCOCC4)ccc3C2=O)cc1,21.8,50.5*,29.1,27.2,49.4,17.5
O=C(/C=C/c1cccnc1)c1ccc(F)c(F)c1,35.3,40.1*,17.8,33.2,5.5,26.5
CCn1nc(NC(=O)c2ccccc2)c2cc3cccc(C)c3nc21,-9.3,45.8*,23.9,39.0,-3.5,31.7*
CSCC[C@H](NC(=O)[C@H](Cc1ccccc1)n1c(=O)[nH]c2ccccc2c1=O)C(=O)NCC1CCC(C(=O)O)CC1 (some centres undefined),-5.3,-2.0,1.9,0.9,-10.9,.
COc1ccc(-c2cc(-c3ccc(Cl)cc3)n[nH]2)c(O)c1,73.7,40.6*,29.0,45.3,0.7,45.2*
